# Hits are enriched below; roughly 21% of the tested compounds scored in any of these assays.
# Gal4-VP16 FLuc – VP16 counterscreen qHTS for inhibitors of ROR gamma transcriptional activity | Drosophila S2 Gal4-VP16 UAS-luciferase, luminescence, 20 h | Potency, µM (highest dose often 53.6 µM), most hits filed as inhibitors | 310,000 compounds, 3.5% hits;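 note: Gal4-VP16 expression switched on by copper sulfate through the metallothionein promoter; nearly all actives have a fitted effect of over 50% in size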
# DT40 TDP1 CPT – qHTS for Inhibitors of human tyrosyl-DNA phosphodiesterase 1 (TDP1): qHTS in cells in presence of CPT; AID 686979, 2013; chicken DT40 Tdp1-/-;hTDP1 cells + 20 nM CPT, ATP luminescence, 48 h; Potency, µM (titrated, usually from 46.2 µM), actives largely listed as inhibitors; 420,000 compounds, 12% hits; note: nearly all actives have a fitted effect of over 55% in size
#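 Cell growth measured by CellTiter-Glo luminescence after a minimum 48 h, 37 C compound exposure with 20 nM CPT in Tdp1-knockout DT40 cells stably expressing hTDP1, seeded 400/well; qHTS titration format.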
# IL-1B inflam inh – qHTS for Inhibitors of Inflammasome Signaling: IL-1-beta AlphaLISA Primary Screen; THP-1 LPS/ATP IL-1B secretion, AlphaLISA, 16 h; active compounds read low; activity change, % at 57.5 µM; 360,000 compounds, 4.7% hits; AID 743279, 2014; in the data active = activity change below about -50%; inconclusive = mostly about -30% to -49%
#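 THP-1 cells pretreated 1 hr with compounds (up to 57.5 uM final), then stimulated with LPS (250 ng/mL final) plus ATP (1.25 mM final); secreted IL-1B measured by AlphaLISA after 16 hr, decreased signal indicating inhibition.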
# ELG1 DNA repair – qHTS screen for small molecules that inhibit ELG1-dependent DNA repair in human embryonic kidney (HEK293T) cells expressing luciferase-tagged ELG1; HEK293T ELG1-luciferase reporter, luminescence, 16 h; DNA damage induced by 5-fluorouridine; 330,000 compounds, 2.3% hits; Potency, µM (titrated, usually from 46.1 µM), usual class: inhibitors; AID 504467, 2011; note: nearly all actives have a fitted effect of over 55% in size
#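 Cells (2,000 per well) received 5-fluorouridine plus test compound or DMSO and were incubated 16 hr at 37 °C, 5% CO2. Luciferase activity was read by luminescence 30 min after ONE-Glo addition; signal suppression marked inhibition of damage-induced ELG1 function.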
# RORg inh – qHTS for inhibitors of ROR gamma transcriptional activity; 310,000 compounds, 5.4% hits; AID 2551, 2010; Drosophila S2 Gal4-RORgamma UAS-luciferase reporter, 20 h; Potency, µM (titrated, usually from 53.6 µM), actives largely listed as inhibitors; Nuclear receptor ROR-gamma (Mus musculus), P51450; note: nearly all actives have a fitted effect of over 60% in size
# Target sequence (P51450 whole entry, looked up, the tested form may be a part): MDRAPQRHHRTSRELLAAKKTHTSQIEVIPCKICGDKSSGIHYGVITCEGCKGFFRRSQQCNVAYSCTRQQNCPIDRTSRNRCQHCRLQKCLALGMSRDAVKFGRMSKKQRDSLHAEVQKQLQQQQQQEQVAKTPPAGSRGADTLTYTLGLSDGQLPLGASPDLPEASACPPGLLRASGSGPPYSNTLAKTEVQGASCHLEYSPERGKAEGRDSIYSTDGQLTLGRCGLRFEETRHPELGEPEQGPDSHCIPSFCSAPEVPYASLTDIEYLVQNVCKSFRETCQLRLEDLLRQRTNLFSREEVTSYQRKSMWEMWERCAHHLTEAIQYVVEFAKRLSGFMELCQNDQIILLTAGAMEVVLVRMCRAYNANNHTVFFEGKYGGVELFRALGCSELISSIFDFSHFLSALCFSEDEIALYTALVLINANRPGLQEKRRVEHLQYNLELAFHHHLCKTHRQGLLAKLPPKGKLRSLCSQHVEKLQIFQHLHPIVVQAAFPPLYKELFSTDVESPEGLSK
#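 Read-out: Photinus luciferase luminescence; inhibitors lower reporter signal. Insect Schneider cells with Gal4-ROR gamma fusion under metallothionein promoter, UAS reporter; 700 uM final copper sulfate induction, 20 hr, ambient temperature.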
# DT40 TDP1 no CPT – qHTS for Inhibitors of human tyrosyl-DNA phosphodiesterase 1 (TDP1): qHTS in cells in absence of CPT; Potency, µM (top dose mostly 46.2 µM), actives largely listed as inhibitors; DT40 Tdp1-/- hTDP1 cells, no CPT, ATP luminescence, 48 h; AID 686978, 2013; 420,000 compounds, 15% hits; note: nearly all actives have a fitted effect of over 55% in size
#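 Seeded 400 DT40-hTDP1 cells/well (vehicle DMSO, no 20 nM CPT); pinned compounds; ≥48 hr at 37 °C; CellTiter-Glo luminescence as viability measure.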
# Hits are given with their value; 0 = inactive; ? = inconclusive; - = no result given; [ ] = remark or other dose. Unless noted, calls come from the whole dose curve; as a rule, active = well fitted curve in the direction sought with a large enough effect; inconclusive = small, poorly fitted or top-dose-only effect, or another doubt; inactive = no such curve, though single readings can be large; an effect the other way counts as inactive or inconclusive.
SMILES,Gal4-VP16 FLuc,DT40 TDP1 CPT,IL-1B inflam inh,ELG1 DNA repair,RORg inh,DT40 TDP1 no CPT
O=c1c2c3c(sc2nc2n1CCCCC2)CCCCC3,0,-,-,?,0,-
Cc1cc(NCCCn2ccnc2)n2nc(-c3ccc(F)cc3)cc2n1,0,0,-60.5,?,0,0
CC(=O)Nc1ccc(CNc2nc3cc(-c4cccc(C(F)(F)F)c4)sc3c(=O)n2C)cc1,-,23.1µM,0,-,-,20.6µM
COc1cc2c(cc1OC)C(c1ccc3c(c1)OCO3)C1=C(CC(C)(C)CC1=O)N2 (stereo not drawn),0,?,-54.4,0,0,?
S=C(NCCN1CCOCC1)N/N=C/c1cccs1,4.5µM,18µM,0,0,1.3µM,4.1µM
COCC(=O)Nc1cc(C(=O)N2CCN(c3ccccc3)C(=O)C2)cc2nc(-c3ccccc3)n(C)c12,-,0,-,-,-,0
CNC(=O)C[C@H]1C(=O)N(Cc2ccccc2)C[C@@H]1C,-,0,0,-,-,0
CCN1C(=O)/C(=C/c2cccs2)SC1=Nc1ccc(OC)cc1,0,7.3µM,0,0,0,4.1µM
Cc1ccc(C)c(N2CCN(C(c3ccccc3)c3nnc(-c4ccccc4F)o3)CC2)c1 (stereo not drawn),-,?,-,-,-,23µM
Cc1ccccc1SCC(=O)Nc1cc(C(F)(F)F)ccc1N1CCOCC1,-,?,-69.7,?,-,?
COc1cc(OC)cc(-c2c(-c3cccs3)c3cc(-c4cnc(OC)nc4)ccc3n2C)c1,-,?,0,?,-,15µM
CCOC(=O)c1c(C)[nH]c(C(=O)OCC(=O)N2CCN(S(=O)(=O)c3ccc(C)cc3C)CC2)c1C,-,?,?,13µM,-,?
CCc1cccc(C)c1NC(=O)CN1CCN(Cc2ccccc2Cl)S1(=O)=O,-,?,-,-,-,26µM
CCOc1ccc(-c2csc(-c3nc(-c4ccc(Br)s4)cs3)n2)cc1,-,0,-,-,-,0
Cc1cccc(NC(=O)c2nc[nH]c2C(=O)N[C@@H](C)c2ccccc2)c1,-,23µM,?,?,-,29µM
COc1ccc(-c2c(C)nn3c(N4CCOCC4)cc(C)nc23)cc1OC,0,0,0,16.4µM,0,0
Cc1ccc(CN2C(=O)c3ccccc3C2c2nnnn2-c2ccc3c(c2)OCCO3)cc1 (stereo not drawn),-,?,0,-,-,16µM
Cc1cccc(C(=O)Nc2ccc3nc(SCC(=O)N4CCCC4)sc3c2)c1,-,?,-,-,-,16µM
COc1ccc(NCC(=O)N/N=C/C2CCCCC2)cc1,0,0,0,0,0,0
Cc1cc(OCC(=O)Nc2ccc(N3CCCC3)cc2)cc(C)c1Cl,0,0,0,0,0,0
COc1ccc(-c2csc(N3CCN(C(=O)c4ccco4)CC3)n2)cc1,0,?,?,0,0,?
CNc1ncnc2c1ncn2[C@H]1CN(Cc2ccc(OC)cc2)C[C@@H](CO)O1,-,0,0,-,-,?
COc1cccc(OC)c1OCCNCC1CSc2ccccc2O1 (stereo not drawn),-,20.6µM,0,-,-,10.3µM
COc1cc(CN(C)c2ncnc3sccc23)ccc1OC(F)F,?,16µM,0,?,0,12µM
COc1ccccc1N1CCN(C(=O)C2CCN(S(=O)(=O)c3ccc(Cl)cc3)CC2)CC1,0,?,0,0,?,20.6µM
SMILES,Gal4-VP16 FLuc,DT40 TDP1 CPT,IL-1B inflam inh,ELG1 DNA repair,RORg inh,DT40 TDP1 no CPT
CCOC(=O)C1CCCN(C(=O)c2ccc(SC(F)(F)F)cc2)CC1 (stereo not drawn),-,?,0,-,-,?
CC(C)CC(=O)NCc1ccc2[nH]c3c(c2c1)CCCC3,0,0,0,0,0,0
Cc1ccc(C)n1-c1c(C(=O)NCCC(C)C)sc2ncccc12,-,16.4µM,-,-,-,18.4µM
CN(C)C(=O)c1ccc(-c2ccc3ncnc(Nc4ccccc4)c3c2)cc1,0,?,-,-,0,1.5µM
Cc1ccc(S(=O)(=O)N2CCN(C(=O)CN3CCOCC3)C2c2ccccc2)cc1 (stereo not drawn),0,?,0,?,0,16µM
Cn1cc(C(=O)NCCc2ccccc2)c(=O)c2cc(S(=O)(=O)N3CCCCC3)ccc21,-,0,-,-,-,0
N#Cc1c2ccc([N+](=O)[O-])cc2[n+]([O-])n1-c1ccccc1,-,-,-,10µM,-,-
COc1cc2nc(SCC(=O)c3ccc(Br)cc3)n3nc(C)nc3c2cc1OC,?,?,0,4.1µM,13µM,?
COc1ccc(C2CC(=O)c3cc(OC)ccc3O2)cc1 (stereo not drawn),-,0,0,-,-,?
Cc1ccc(S(=O)(=O)Nc2cccc(C(=O)N3CCOCC3)c2)c(C)c1NS(C)(=O)=O,0,0,0,0,0,0
CC[C@@]1(O)C(=O)COc2c1cc1n(c2=O)Cc2c-1nc1cccc(C(C)C)c1c2[Si](C)(C)C,?,-,-,-,0,-
Cn1cccc1C(=O)N1CCC2(CC1)CN(Cc1ccc(C#N)cc1)C2,0,0,-,-,0,0
Cc1cc(C)n(Cc2ccc(C(=O)Nc3ccc(Br)cc3C)o2)n1,0,0,-60,0,0,?
CC(C)c1nc(C(=O)N2CCc3c([nH]c4ccccc34)C2c2ccccn2)cs1 (stereo not drawn),0,0,-64,?,0,0
COc1cc(OC)cc(-c2c(-c3cccs3)c3cc(-c4ccc(C(N)=O)cc4)ccc3n2C)c1,-,?,0,0,-,16µM
CCc1ccc2nc(/N=C(\N)NC(=O)c3ccccc3)nc(C)c2c1,0,?,0,0,0,16.4µM
Cc1cccc(-n2c(C)n[nH]c2=S)c1,0,0,0,0,11µM,0
CCOC(=O)C1(C)CCCN1C(=O)c1ccccc1F (stereo not drawn),-,0,0,-,-,0
COc1cc(C(CC(=O)Nc2ccc(Cl)cn2)N2Cc3ccccc3C2=O)cc(OC)c1OC (stereo not drawn),0,?,0,0,0,?
O=C(COc1ccccc1F)Nc1ccccc1C(=O)OCc1cc(=O)n2nc(C3CC3)sc2n1,-,0,-,-,-,0
C[C@H]1C(=O)N(S(=O)(=O)c2ccccc2[N+](=O)[O-])[C@H]1c1ccc(-c2ccccc2)cc1,0,-,-,-,0,-
COCC(=O)N1CCC2CC1c1cc(Cl)ccc12 (stereo not drawn),-,0,0,-,-,0
CCC(CC)C(=O)c1c[nH]c(C(=O)NCc2ccccc2OC)c1,?,20.6µM,0,0,?,?

# Source: PubChem (National Center for Advancing Translational Sciences (NCATS))
